The record followed here is PubChem BioAssay (NCATS).

Results filed as inconclusive are left out. The source holds several records for some structures; these can differ, active in one and inactive in another. A number with no mark means an inactive call. The call rests on the fitted dose curve; in most records, active means well fitted inhibition curve with a large enough effect; inconclusive means small, poorly fitted or top-dose-only effect; inactive means flat fitted curve, though single readings scatter.
On the % scale 0 is the no-effect control and ±100 the full control effect.

The first assay can be described thus: Drug repurposing screens with cells derived from glioblastoma tumor samples (AID 1345199). Further: nearly all actives have a fitted effect of over 40% in size. The settings on record: GBM patient neurospheres viability, ATP luminescence, 48 h; at 46 µM (top of the series); tumour line A. The essentials:
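Primary testing used CD133+ neurospheres from four GBM patients, seven concentrations, 48 h exposure and ATP-based viability; confirmation added three slower-growing patient lines.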
Consider `CC12CC3CC(C)(C1)CC(N)(C3)C2`, for which the activity, negative = cell killing is 0.163%. Regarding `Cn1c(=O)c2c(ncn2C)n(C)c1=O`, the activity, negative = cell killing is -31.4%.

Turning to `CC(C(=O)O)c1cccc(C(=O)c2ccccc2)c1` (centres undefined), the activity, negative = cell killing was -32%. As for `NS(=O)(=O)c1cc2c(cc1Cl)NCNS2(=O)=O`, the activity, negative = cell killing was -4.73%. On the same count and under the same terms, as for `NC(=O)NO`, the figure is -19.1%; as for `CCc1cccc2c3c([nH]c12)C(CC)(CC(=O)O)OCC3` (centres undefined), -23.8%. `Cc1cn([C@H]2C=C[C@@H](CO)O2)c(=O)[nH]c1=O`: the activity, negative = cell killing was -20.7%. As to `CC(C)(C)C(=O)Oc1ccc(S(=O)(=O)Nc2ccccc2C(=O)NCC(=O)O)cc1`, the activity, negative = cell killing is -15.5%.

Still in this assay, the particulars now being: GBM patient neurospheres viability, ATP luminescence, 48 h; at 46.1 µM (top of the series); tumour line C.
Take `CC12CC3CC(C)(C1)CC(N)(C3)C2`: the activity, negative = cell killing is 0.449%. Regarding `Clc1ccc2c(c1)C(N1CCNCC1)=Nc1ccccc1O2`, the activity, negative = cell killing was -0.706%. Turning to `CCOC(=O)Nc1ccc(NCc2ccc(F)cc2)nc1N`, the activity, negative = cell killing was 4.51%.

For `Cn1c(=O)c2c(ncn2C)n(C)c1=O`, the activity, negative = cell killing is -0.268%. Same read-out and setting: as for `Cn1cnc2c1c(=O)[nH]c(=O)n2C`, the figure is 1.28%. Turning to `CC(C(=O)O)c1cccc(C(=O)c2ccccc2)c1` (centres undefined), the activity, negative = cell killing was 2.51%. As to `CCCNCC(O)COc1ccccc1C(=O)CCc1ccccc1` (centres undefined), the activity, negative = cell killing was 27.1%. With `Clc1ccc(C(c2ccccc2Cl)C(Cl)Cl)cc1` (centres undefined), the activity, negative = cell killing is 32.2%.

Regarding `Nc1ccn([C@H]2CC[C@@H](CO)O2)c(=O)n1`, the activity, negative = cell killing is -9.64%. On the same count and under the same terms, next, `NS(=O)(=O)c1cc2c(cc1Cl)NCNS2(=O)=O`: -21.1%; `NC(=O)NO`: -11.2%.
